The sequences below were run against T1, Hb (Drosophila melanogaster, UniProt P05084 225-364) (assay: FP; 33 mM phosphate pH 7.0, 90 mM NaCl, 0.01% Tween 20, 0.1 mM DTT, 0.5% agarose; room temperature). Conditions: tags: N-GST (pGEX-6P-1, kept); dsDNA, one strand shown.
T1 sequence: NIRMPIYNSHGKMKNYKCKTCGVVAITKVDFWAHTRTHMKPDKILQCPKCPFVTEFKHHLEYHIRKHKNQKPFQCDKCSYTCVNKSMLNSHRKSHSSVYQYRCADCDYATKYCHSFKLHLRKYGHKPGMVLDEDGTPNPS
With AGTATTTTAGGC the binding signal was 8.15 Kd / Kd of best base at the position.
In the case of AGTTTTTTAGGA, the binding signal is reported as 1.46 Kd / Kd of best base at the position.
In the case of AGTTTTTTGGGC, the binding signal is reported as 6.22 Kd / Kd of best base at the position.
ACTTTTTTAGGC was tested, and the binding signal was 1.03 Kd / Kd of best base at the position.
With AGATTTTTAGGC the binding signal was 3.22 Kd / Kd of best base at the position.

Each sequence was assayed against T2, Hkb (Drosophila melanogaster, UniProt Q9VN10 181-296) in the same assay as above. Conditions: tags: N-GST (pGEX-6P-1, kept); dsDNA, one strand shown.
T2 sequence: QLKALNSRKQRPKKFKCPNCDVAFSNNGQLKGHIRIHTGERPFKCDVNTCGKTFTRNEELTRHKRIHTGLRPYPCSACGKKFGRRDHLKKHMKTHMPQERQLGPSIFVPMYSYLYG
In the case of AAGGGGCGTAAT, the binding signal is reported as 130 Kd / Kd of best base at the position.
AAGGGGCATGAT was tested, and the binding signal was 318 Kd / Kd of best base at the position.
With ACGGGGCGTGAT the binding signal was 2.33 Kd / Kd of best base at the position.
With AAGGGGCGCGAT the binding signal was 170 Kd / Kd of best base at the position.
For AAGGTGCGTGAT, the binding signal was 62.2 Kd / Kd of best base at the position.
With AAGGCGCGTGAT the binding signal was 108 Kd / Kd of best base at the position.
In the case of AAGAGGCGTGAT, the binding signal is reported as 8.29 Kd / Kd of best base at the position.
For CAGGGGCGTGAT, the binding signal was 6.48 Kd / Kd of best base at the position.
For AAGGGACGTGAT, the binding signal was 86.7 Kd / Kd of best base at the position.
With AAGGGGGGTGAT the binding signal was 55.1 Kd / Kd of best base at the position.
AGGGGGCGTGAT was tested, and the binding signal was 5.34 Kd / Kd of best base at the position.
AACGGGCGTGAT was tested, and the binding signal was 16.2 Kd / Kd of best base at the position.
In the case of AAGGGGCGAGAT, the binding signal is reported as 75.8 Kd / Kd of best base at the position.
AAGGGGAGTGAT was tested, and the binding signal was 103 Kd / Kd of best base at the position.
AAGGGGCGTGAC was tested, and the binding signal was 1.18 Kd / Kd of best base at the position.
With AAGGGTCGTGAT the binding signal was 116 Kd / Kd of best base at the position.
In the case of AAGGAGCGTGAT, the binding signal is reported as 52 Kd / Kd of best base at the position.
AAGGGGCGTTAT was tested, and the binding signal was 124 Kd / Kd of best base at the position.
For AATGGGCGTGAT, the binding signal was 1.81 Kd / Kd of best base at the position.
With AAGGGGCCTGAT the binding signal was 164 Kd / Kd of best base at the position.
In the case of GAGGGGCGTGAT, the binding signal is reported as 3 Kd / Kd of best base at the position.
With AAGGGGCGTCAT the binding signal was 134 Kd / Kd of best base at the position.
For AAGGGGTGTGAT, the binding signal was 277 Kd / Kd of best base at the position.
AAGGGGCGTGCT was tested, and the binding signal was 119 Kd / Kd of best base at the position.
AAGGGGCGTGTT was tested, and the binding signal was 150 Kd / Kd of best base at the position.
TAGGGGCGTGAT was tested, and the binding signal was 2.68 Kd / Kd of best base at the position.
With AAGGGGCGTGGT the binding signal was 127 Kd / Kd of best base at the position.
For AAGGGCCGTGAT, the binding signal was 107 Kd / Kd of best base at the position.
Sequence AAGGGGCGTGAT has a Kd of roughly 2.3 nM.
In the case of AAGGGGCGTGAG, the binding signal is reported as 1.09 Kd / Kd of best base at the position.
With AAGCGGCGTGAT the binding signal was 121 Kd / Kd of best base at the position.
In the case of AAGTGGCGTGAT, the binding signal is reported as 155 Kd / Kd of best base at the position.
For AAGGGGCGGGAT, the binding signal was 85.9 Kd / Kd of best base at the position.
For AAGGGGCTTGAT, the binding signal was 235 Kd / Kd of best base at the position.
AAAGGGCGTGAT was tested, and the binding signal was 3.42 Kd / Kd of best base at the position.

From paper PMC5913336, “True equilibrium measurement of transcription factor-DNA binding affinities using automated polarization microscopy”
